Experimental data taken from PubChem BioAssay AID1851 (National Center for Advancing Translational Sciences (NCATS), 2009).
Among all 16,000 compounds or so, about 2,600 (16%) were called active. About 20% were inconclusive and are not listed. The call rests on the fitted dose curve; in most records, active means well fitted curve in the direction sought with a large enough effect; inconclusive means small, poorly fitted or top-dose-only effect, or effect the other way; inactive means no such curve, though single readings can be large or run the other way. Only a sample is shown. Square brackets hold non-standard residues; d marks the D form. Peptide text beside a SMILES is read from it.

Target: Cytochrome P450 2D6 (Homo sapiens) (UniProt P10635)
Sequence (P10635 whole entry, looked up): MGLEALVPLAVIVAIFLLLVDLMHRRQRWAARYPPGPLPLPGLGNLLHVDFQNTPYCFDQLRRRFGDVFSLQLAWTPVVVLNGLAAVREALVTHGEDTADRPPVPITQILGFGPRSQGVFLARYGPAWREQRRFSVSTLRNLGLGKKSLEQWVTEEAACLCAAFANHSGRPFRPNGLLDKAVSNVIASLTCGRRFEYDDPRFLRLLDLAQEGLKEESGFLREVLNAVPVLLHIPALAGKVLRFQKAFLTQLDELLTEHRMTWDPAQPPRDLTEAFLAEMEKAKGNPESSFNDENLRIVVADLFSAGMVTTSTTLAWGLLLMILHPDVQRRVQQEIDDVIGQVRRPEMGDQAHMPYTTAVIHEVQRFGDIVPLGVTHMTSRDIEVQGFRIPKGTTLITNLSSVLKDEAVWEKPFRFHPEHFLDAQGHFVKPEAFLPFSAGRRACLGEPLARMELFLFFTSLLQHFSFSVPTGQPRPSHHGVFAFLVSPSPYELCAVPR
Experiment: Cytochrome panel assay with activity outcomes
Settings: recombinant CYP, pro-luciferin dealkylation, luminescence, p450-cyp2d6; series mostly up to 57.1 µM; activity, negative = inhibition: at the top concentration
On the % scale 0 is the no-effect control and ±100 the full control effect.

Row | Compound | activity, negative = inhibition | AC50
1 | CCCCSCc1nc2nc(Cl)c(Cl)nc2[nH]1 | -12.2% [at 11.4 µM] (inactive) | 
2 | Cc1cc(C)cc(Oc2coc3cc(OC(=O)c4cccs4)ccc3c2=O)c1 | 3.44% (inactive) | 
3 | CC(C)c1ccc2nc3sc(C(=O)N4CCc5ccccc5C4)c(N)c3cc2c1 | -13.4% (inactive) | 
4 | CS(=O)(=O)N1CCCC(C(=O)N2CCc3ccccc3C2)C1 (stereo not drawn) | -9.11% (inactive) | 
5 | CCNc1nc(NCC)nc(N(C)N)n1 | -24.1% (inactive) | 
6 | C/C(=C\C(=O)c1ccc(Br)cc1)NCc1ccc2c(c1)OCO2 |  | 7.94 µM (active)
7 | CN(Cc1ccco1)c1ncncc1-c1ccc2c(c1)OCO2 |  | 1.26 µM (active)
8 | Cc1cc(=O)oc(C)c1C(=O)NCc1ccccn1 | 6.42% (inactive) | 
9 | O=C(NCc1ccccc1)c1onc(CSc2ccc(F)cc2)c1C(=O)NCCCN1CCOCC1 |  | 10 µM (active)
10 | COc1ccccc1-c1cncnc1NCCc1cnc[nH]1 |  | 10 µM (active)
11 | CCCC(CCC)C(=O)NNc1cc(=O)c2c(=O)n(C)c(=O)n(C)c2[nH]1 | -14.7% (inactive) | 
12 | CC(C)NCCCOc1ccc(Cl)cc1Br |  | 0.178 µM (active)
13 | Cc1cccc(C)c1NC(=O)N1CCC(N2CCCCC2)CC1 | -13.6% (inactive) | 
14 | COc1ccccc1NC(=O)C(C/C=C(\C)Cl)C(C)=O (stereo not drawn) | -14% (inactive) | 
15 | COc1cc2nc(N3CC=[N+](C(=O)c4ccco4)CC3)nc(N)c2cc1OC | -10% (inactive) | 
16 | O=C(c1cc(C(F)(F)F)cc(C(F)(F)F)c1)N1CCC2(CC1)CN(Cc1ccccc1)C2 | -0.939% (inactive) | 
17 | CCOCCCn1cnc2c(c1=O)c1nc3ccccc3nc1n2-c1ccccc1 | -6.76% (inactive) | 
18 | COc1ccc2c(c1[N+](=O)[O-])CCC/C2=N/OC(=O)c1ccccc1SC | -3.18% (inactive) | 
19 | CSc1nc2ccccc2cc1/C=C(\C#N)c1cccc(Cl)c1 | -24.3% (inactive) | 
20 | CO[C@@H]1COC(=O)[C@@H](CCSC)NC(=O)C/C=C\[C@@H](C)COC(=O)CCC[C@H]1C | 6.34% [at 11.4 µM] (inactive) | 
21 | CN[C@@H]1[C@H](O[C@H]2[C@@H](O[C@@H]3[C@@H](O)[C@@H](O)[C@@H](N=C(N)N)[C@@H](O)[C@@H]3N=C(N)N)O[C@@H](C)[C@]2(O)CO)O[C@H](CO)[C@@H](O)[C@@H]1O | 6.76% [at 25.6 µM] (inactive) | 

Row | Compound | activity, negative = inhibition | AC50
22 | CCOc1ccc(N2C(=O)/C(=C/c3cc(OC)c(OC)c(OC)c3)N(CC(=O)OC)C2=S)cc1 | -3.36% (inactive) | 
23 | Cc1ccc(C)c(NC(=O)Cn2nnc(C(=O)Nc3c(C)cccc3C)c2N)c1 | -25.4% (inactive) | 
24 | Cc1ccc(C(=O)N/N=C/c2cc(C)n(-c3ccc(Br)cc3)c2C)cc1[N+](=O)[O-] | 3.04% (inactive) | 
25 | COc1ccc(-c2nc3ccccc3c(=O)n2N)cc1 | -1.03% (inactive) | 
26 | CCCC12CN3CC(CCC)(CN(C1)C3C(O)C(O)C(O)CO)C2=O (stereo not drawn) | -18.7% (inactive) | 
27 | N#Cc1cccc(-c2nc(Nc3ccccc3)c3ccccc3n2)c1 | 9.28% (inactive) | 
28 | Cc1ccc2c(c1)NCC(C(=O)NC1CCCCC1)O2 (stereo not drawn) |  | inactive
29 | O=S(=O)(NCc1cccnc1)c1ccc(Cl)nc1 | -10.6% (inactive) | 
30 | CN(Cc1ccco1)c1cc(-c2ccccc2Cl)ncn1 | -15.6% (inactive) | 
31 | Cc1cccc(N(CC(=O)NCCSCc2ccco2)S(=O)(=O)c2ccccc2)c1 |  | 10 µM (active)
32 | C(=N\N1CCN(C2c3ccccc3-c3ccccc32)CC1)/c1cccnc1 |  | 0.631 µM (active)
33 | CCOC(=O)c1ccc(NC(=O)C2CCCO2)cc1 (stereo not drawn) | 4.57% (inactive) | 
34 | Cc1ccc(OCC(=O)Nc2ccc(S(=O)(=O)Nc3onc(C)c3C)cc2)cc1 | -9.39% (inactive) | 
35 | C#CCCCO/N=C1/C[C@@H](O)[C@@H](O)[C@@H]2[C@@H]3C(=O)N(CC)C(=O)[C@H]3CC[C@@H]12 | -16.9% [at 11.4 µM] (inactive) | 
36 | Cc1cccc(C(=O)NC2CCN(C(=S)NCc3ccco3)CC2)c1 | -18.9% (inactive) | 
37 | Cc1nc2cnc(Oc3cccc(Cl)c3)nc2n(C2CC2)c1=O | -1.54% (inactive) | 
38 | Cc1c(C)n(C(=O)CN2CCC(C)CC2)c2ccccc12 |  | 3.16 µM (active)
39 | Cc1ccc(-c2cc(C(=O)NCc3ccco3)c3ccccc3n2)s1 | -16.4% (inactive) | 
40 | CC1=NCC[N@@+]1(CCc1ccccc1)Cc1ccccc1 |  | 0.0501 µM (active)
41 | NCC(=O)N[C@H](CO)C(=O)O (H-Gly-[dS]-OH) | 6.25% [at 11.4 µM] (inactive) | 
42 | Cc1c(CCC(C)C)c(-n2ccnc2C)n2c(nc3ccccc32)c1C#N | -7.46% (inactive) | 

Row | Compound | activity, negative = inhibition | AC50
43 | COc1ccc(C(=O)NCc2cn3ccccc3n2)cc1 | 1.48% (inactive) | 
44 | CCn1c(N2CCN(C(=O)Nc3ccc(F)cc3)CC2)nc2ccccc21 | -29.3% (inactive) | 
45 | O=C(Nc1ccccc1-c1nc2ccccc2[nH]1)c1ccc(S(=O)(=O)N2CCCCC2)cc1 | -16.2% (inactive) | 
46 | O=C(O)C1C2C=CC3(CN(Cc4ccccn4)C(=O)C13)O2 (stereo not drawn) | -2.08% (inactive) | 
47 | O=S(=O)(/N=C(/Nc1ccccn1)c1ccccc1)c1ccccc1 | 11.9% (inactive) | 
48 | CCOc1cc(NC(=S)Nc2ccccc2)c(OCC)cc1NC(=O)c1ccc(OC)cc1 | 19.1% (inactive) | 
49 | CN1CCCCC1=NCCCn1cnc2c1c(=O)n(C)c(=O)n2C | 5.89% (inactive) | 
50 | CO[C@H]1COC(=O)C/C=C\[C@@H](C)COC(=O)[C@@H](C)NC(=O)C/C=C\[C@@H]1C | 1.11% [at 11.4 µM] (inactive) | 
51 | COc1ccc(C(=O)O/N=C/c2ccc(S(=O)c3ccc(Cl)cc3)nc2)cc1 (stereo not drawn) | 4.34% (inactive) | 
52 | O=C(c1ccco1)N1CCC2(CC1)CCN(C(c1ccccc1)c1ccccc1)CC2 |  | 5.01 µM (active)
53 | O=c1onc(-c2cccs2)n1Cc1ccccc1 |  | 11.2 µM (active)
54 | NNC(=O)Cc1cccnc1 | 8.36% [at 11.4 µM] (inactive) | 
55 | CC(C)NC[C@@H](O)COc1cccc2ccccc12 | -1.24% (inactive) | 
56 | CC1CCC(NC(=O)CC(C)(C)Cc2nc3ccccc3c(=O)[nH]2)CC1 (stereo not drawn) | -11.4% (inactive) | 
57 | CCCCCCCC/C=C\CCCCCCCC(=O)NCc1ccc(O)c(OC)c1 |  | 3.16 µM (active)
58 | NCCNC(=S)S | -18.7% [at 11.4 µM] (inactive) | 
59 | CCCCC(C=O)NC(=O)C(CC(C)C)NC(=O)OCc1ccccc1 (stereo not drawn) | -8.92% (inactive) | 
60 | C#C[C@]1(O)CC[C@H]2[C@H]3CCC4=Cc5oncc5C[C@]4(C)[C@@H]3CC[C@]21C | -6.07% (inactive) | 
61 | CC(C)(C)NC(=O)C(c1ccccn1)N(C(=O)C1CSC(=O)C1)c1ccc(F)cc1 (stereo not drawn) | -21.8% (inactive) | 
62 | CCNC(=O)COC(=O)c1cc(-c2ccc(OC)cc2)nc2ccccc12 | -27.2% (inactive) | 
63 | Cc1noc(C)c1-c1nccc(N(C)C)n1 | 9.87% (inactive) | 
